In the library only some 3% were active in any assay of this set; here they are far more common.
KKLEB cytotox – counter-screen for CF NF-kB inhibitors: cytotoxicity; activity change (cytotoxicity), % at 5 µM; KKLEB CF airway cells viability, ATPlite luminescence, overnight; hits give low values; cells stimulated with P. aeruginosa culture filtrate; 360,000 compounds, 0.36% hits;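 active means corrected activity change at or below -50% at 5 µM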
Peg3 promoter – Peg3 promoter activity inhibition; HeLa PEG-Prom luciferase reporter, luminescence, overnight; inhibition, % at 20 µM; 360,000 compounds, 1.7% hits;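 active means inhibition of at least 50% at 20 µM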
HIF-2a inh – blocks HIF-2a reporter activity; 786-0 RCC cells HIF-2a reporter, luciferase luminescence, overnight; inhibition, % at 18.8 µM; 360,000 compounds, 0.72% hits; AID 624352;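 active means inhibition of the luminescence signal of 40% or more relative to plate controls, in a single-dose primary screen at 18.75 µM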
CF NFkB block – blocks PAF-induced NF-kB reporter in cystic fibrosis cells; KKLEB NF-kB-GFP reporter, GFP fluorescence overnight; inhibition, % at 5 µM; 360,000 compounds, 0.86% hits;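 active means at least 50% inhibition at 5 µM, scaled per plate between neutral and stimulator controls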;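 further: PAF is a Pseudomonas aeruginosa culture filtrate used as stimulus; plate controls were PAF-stimulated DMSO wells for no effect and unstimulated DMSO wells for full effect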
EBV LMP1 NFkB – reduces LMP1-driven NF-kappaB luciferase signal; LMP1-induced NF-kappaB luciferase reporter cells, luminescence; 350,000 compounds, 0.69% hits; inhibition, % at 12.5 µM; AID 504558; in the data active means inhibition above about 41%;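 further: 0% = neutral control wells and 100% = reference inhibitor control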
TRPM1 prom inh – reduces MITF-dependent TRPM1 promoter luciferase signal; SK-MEL-5 TRPM1 promoter luciferase, 24 h; inhibition, % at 12.5 µM; 330,000 compounds, 0.83% hits; AID 488899;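 active means mean inhibition across replicates of 60% or more, whatever share of single replicates reaches that level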
Mdm2-MdmX confirm – confirmation of inhibitors of human Mdm2/MdmX interaction, set 2. shares compounds with HIF-2a inh. SaOS-2 split-luciferase Mdm2/MdmX complementation, luminescence. inhibition, % at 8 µM. 740 compounds, 99% hits. AID 504601;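 active means mean inhibition of the luminescence signal across two replicates at or above 26 percent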
HIF-2a inh conf – HIF-2a inhibition, single concentration confirmation; shares compounds with HIF-2a inh; 786-0 RCC cells, HIF-2a luciferase reporter luminescence, overnight; inhibition, % at 18.8 µM; 1,800 compounds, 56% hits;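 active means mean inhibition across four replicates of at least 40 percent at the single tested concentration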
HIF-1a cs – HIF-1a inhibition counter-screen for HIF-2a hits; 1,800 compounds, 72% hits; MiaPaCa-2 HIF-1a luciferase reporter, desferoxamine, overnight; inhibition, % at 18.8 µM; AID 651589; shares compounds with HIF-2a inh;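 active means mean inhibition of the reporter signal across four replicates at the single tested dose of 50% or more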
* marks the source's active call; other numbers are inactive results; x = no result given.

SMILES | KKLEB cytotox | Peg3 promoter | HIF-2a inh | CF NFkB block | EBV LMP1 NFkB | TRPM1 prom inh | HIF-2a inh conf | HIF-1a cs | others
CC(C)(C)c1ccc(C(=O)Nc2sc3c(c2C(=O)O)CCC3)cc1 | 3 | 24 | 96* | -8 | 27 | 66* | 96* | 75*
C[C@H](CO)N1C[C@H](C)[C@@H](CN(C)S(=O)(=O)c2cn(C)cn2)Oc2cc(Br)ccc2S1(=O)=O | 6 | -3 | -7 | 1 | -1 | x | x | x
COc1ccc(NC(=O)/C=C/c2cc(Br)ccc2OC)cc1 | -8 | 10 | -11 | -13 | 2 | 23 | x | x
CCc1cc(CNC(=O)C2CCC(=O)N(Cc3ccccc3F)C2)on1 (configuration not stated) | -5 | -17 | 0 | -1 | -1 | x | x | x
CCN(c1ccccc1)S(=O)(=O)c1ccc(Cl)c(NC(=O)Nc2ccc(Cl)cc2C#N)c1 | -14 | 9 | -90 | 28 | 85* | 9 | x | x | Mdm2-MdmX confirm=103*
Cc1nn(-c2ccccc2)c(Cl)c1CN(C(=O)CCl)c1cccc2ccccc12 | 1 | 95* | 62* | 32 | -4 | 25 | 73* | 106* | Mdm2-MdmX confirm=103*
COc1ccc(C2C3=C(Nc4ncnn42)c2ccccc2CCC3)cc1 (configuration not stated) | -7 | 19 | 11 | 0 | 7 | -7 | x | x
COc1ccc(C=C(C#N)C(=O)c2ccccc2)cc1 | x | x | -2 | x | x | x | x | x
N#C/C(=C\C=C\c1ccccc1[N+](=O)[O-])C(=O)NC1CCCCC1 | 0 | 107* | 84* | -40 | -77 | 72* | 21 | 104* | Mdm2-MdmX confirm=101*
Cc1cc2oc(=O)cc(Cn3ncc(Cl)c(Cl)c3=O)c2cc1Cl | -69* | 106* | -38 | 88* | -32 | 83* | x | x | Mdm2-MdmX confirm=103*
O=C(O)C1c2ccccc2Cc2ccccc21 | 21 | 14 | 13 | -41 | 1 | x | x | x
CCCCCCN1CCN(C2CN(Cc3ccccc3)S(=O)(=O)C2)CC1 (configuration not stated) | -23 | 13 | 4 | -3 | x | x | x | x
CC1(C)Cc2c(c(N3CCOCC3)nc3sc4c(NCCN)ncnc4c23)CO1 | -4 | 100* | 45* | -11 | -1 | 70* | 2 | 44
COC(=O)c1ccc2nc(-c3ccc(Cl)cc3)c(Cc3ccsc3)n2c1 | x | x | -17 | x | x | x | x | x
Nc1cc(OC(=O)c2ccc(F)cc2)nn1S(=O)(=O)c1ccccc1 | 0 | 16 | 53* | 5 | -10 | 0 | -8 | 5
CCOC(=O)N1CCc2c(sc(NC(=O)CN3CCN(C)CC3)c2C(=O)Nc2ccccc2)C1 | -9 | 0 | 7 | -16 | -2 | 0 | x | x
CC(=O)OC1CC2C(C)(C)C(=O)C=CC2(C)C2CCC3(C)C(c4ccoc4)OC(=O)C4OC43C12C (configuration not stated) | 0 | 45 | 45* | 33 | x | x | 42* | 59*
Nc1ncc(Br)cc1S(=O)(=O)Nc1cc(C(F)(F)F)cc(C(F)(F)F)c1 | -10 | 44 | -14 | 37 | 8 | -5 | x | x
C=C1C(=O)[C@]23C[C@H]1CC[C@H]2[C@]1(C)[C@@H](OC(C)=O)CC[C@@](C)(C(=O)OC)[C@H]1C[C@@H]3OC(C)=O | -97* | 99* | 97* | 95* | x | x | 98* | 107*
Cc1ccc(C(=O)C(C(=O)/C=C/c2ccccc2)=C2SCCCS2)cc1 | -7 | 109* | 93* | -3 | -11 | 86* | 86* | 103* | Mdm2-MdmX confirm=103*
COc1ccc(CCNC(=O)c2ccc(F)c(S(=O)(=O)N3CCCCC3)c2)cc1 | -4 | 14 | 12 | 8 | 4 | x | x | x
Cc1ccc(S(=O)(=O)C(NC(=O)c2ccccc2)=C(Cl)Cl)cc1 | -6 | 52* | 41* | 7 | -111 | 12 | 13 | 82*
O=C(Nc1ccc(F)cc1)C(CCc1ccccc1)N1CCN(c2ccncc2)CC1 (configuration not stated) | x | x | -19 | x | x | x | x | x

High-throughput results (PubChem BioAssay)
